Structures are written as SMILES. Inconclusive results are not listed. Activity calls are given as the source filed them. The call rests on the fitted dose curve. Bridge positions count the residues as written; N and C are the ends. Square brackets hold non-standard residues; d marks the D form. Peptide text beside a SMILES is read from it. * marks the point of attachment. Ileψ(thiazoline)Cys = CC[C@H](C)[C@H](N)C1=N[C@H](C(=O)*)CS1; d(aIle) = CC[C@H](C)[C@@H](N)C(=O)O; dOrn = NCCC[C@@H](N)C(=O)O

The experiment in a line: qHTS Assay for Lipid Storage Modulators (AID 1519). On activity change, negative = inhibition: on the % scale 0 is the no-effect control and ±100 the full control effect. The settings on record: Drosophila S3 cells, BODIPY lipid droplet/cell ratio, laser cytometry, cells loaded with oleic acid. An excerpt:
NIH Molecular Libraries Probe Production Centers Network [MLPCN]
NIH Chemical Genomics Center [NCGC]
Assay Submitter (PI): Beller, Mathias; Max-Planck-Institut fur Biophysikalische Chemie
NCGC Assay Overview: Storing lipids as a reservoir for energy or the anabolism of elementary metabolites is a common feature of probably all cells and is conserved from bacteria to humans. The universal cellular lipid storage organelle is the so-called lipid storage droplet (LD). Although ubiquitous, LDs share a simple structure composed of a hydrophobic core that harbors the storage lipids, which is shielded by a droplet-specific phospholipid monolayer to which proteins are attached. The current model of LD biogenesis involves an incorporation of the lipid core into the membrane leaflets of the endoplasmic reticulum (ER) followed by a subsequent budding-like maturation of a LD, which ultimately pinches off. Once released, LD volume can increase by localized lipogenesis or fusion of existing droplets. Storage lipids are re-mobilized enzymatically by lipase activity. Lipase regulation in the adipocyte is heavily studied and involves multiple components including catecholamine signaling, the LD-associated proteins Perilipin and comparative gene identification-58 (CGI-58) and at least two lipases named hormone sensitive lipase (HSL) and adipocyte triglyceride lipase (ATGL). LD regulation outside of the adipocyte is poorly understood and only few components are known. However, there is an urgent need to learn more about ectopic fat depots as mislocalized storage of lipids, for example in the liver or muscle, is an eminent health problem associated with insulin resistance or the metabolic syndrome. We developed a laser-scanning cytometer assay to enable 1,536-well screening and combined the results of the small molecules screen with an RNAi database based on lipid storage.
NCGC Assay Protocol Summary:
We dispensed 4 uL of cells at 1.25 x 10^6 cells/mL into LoBase Aurora COC 1,536-well plates (black walled, clear bottom) with a bottle-valve solenoid-based dispenser (Aurora) to obtain 5,000 cells/well. Triacsin C (Sigma-Aldrich T-4540), an inhibitor of long-chain fatty acyl CoA synthetase that blocks synthesis of triglycerides, was used as a positive control for lipid under-storage. A total of 23 nL of compound solution of different concentrations were transferred to the assay plates using a Kalypsys pin tool equipped with a 1,536-pin array containing 10-nL slotted pins (FP1S10, 0.457-mm diameter, 50.8 mm long; V&P Scientific). One microliter of oleic acid (400 uM) was added, and the plate was lidded with stainless steel rubber gasket lined lids containing pinholes. […] Fluorescence was detected by excitation of the fluorophores with a 488-nm laser on an Acumen Explorer (TTP Lab Tech). The total intensity in channel 1 (500-530 nm) reflected lipid droplet accumulation. […] The ratio of the total intensity in PMT channel 1 over total intensity of channel 3 was also calculated. Percent activity was computed relative to an internal control (100% inhibited lipid droplet deposition due to the presence of 20 uM Triacsin C), which was added to 32 wells/plate.
For orientation: In qHTS, concentration-response curves come from the screen itself.

Where [1] appears, read: measured here: cell count channel max response.
Where [2] appears, read: measured here: lipid channel max response.

Turning to `C[C@H](N)CCCC(C)(C)O`, the activity change, negative = inhibition (at 25.7 µM (top of the series)) was -0.344% (inactive). The max response runs as follows: under setting [1], 0.317%; under setting [2], 0.936%.

Consider `CN(C)CCOC(=O)[C@@H](c1ccccc1)C1(O)CCCC1`, for which, where the note is “at 25.7 µM (top of the series)”, the activity change, negative = inhibition is -1.19% (inactive). The max response is, setting by setting: under setting [1], 2.88%; under setting [2], 1.92%.

For the molecule `CC[C@H](C)[C@H](N)C1=N[C@H](C(=O)N[C@@H](CC(C)C)C(=O)N[C@@H](CCC(=O)O)C(=O)N[C@@H](C(=O)N[C@H]2CCCCNC(=O)[C@@H](CC(N)=O)NC(=O)[C@@H](CC(=O)O)NC(=O)[C@@H](Cc3cnc[nH]3)NC(=O)[C@@H](Cc3ccccc3)NC(=O)[C@@H]([C@@H](C)CC)NC(=O)[C@@H](CCCN)NC2=O)[C@@H](C)CC)CS1` ({Ileψ(thiazoline)Cys}-LE[d(aIle)]K[dOrn][d(aIle)][dF][dH][dD][dN]; lactam 4-C), the activity change, negative = inhibition (at 25.7 µM (top of the series)) was -0.807% (inactive). In addition, the max response is, setting by setting: under setting [1], -6.25%; under setting [2], -6.65%.

As for `CC(=O)O[C@@H]1C(=O)[C@@]2(C)[C@H](O)C[C@H]3OC[C@]3(OC(C)=O)[C@@H]2[C@H](OC(=O)c2ccccc2)[C@@]2(O)C[C@H](OC(=O)[C@@H](O)[C@@H](NC(=O)c3ccccc3)c3ccccc3)C(C)=C1C2(C)C` (stereo in doubt), under “at 25.7 µM (top of the series)”, the activity change, negative = inhibition is -8.68% (inactive). The max response is, setting by setting: under setting [1], -5.62%; under setting [2], -13.6%.

Regarding `C#C[C@]1(O)CC[C@@H]2[C@H]3CCc4cc(OC)ccc4[C@@H]3CC[C@@]21C`, the activity change, negative = inhibition (at 25.7 µM (top of the series)) was -2.31% (inactive). Further, the max response runs as follows: under setting [1], -15.5%; under setting [2], -16.7%.

`CN1CC(=O)N=C1N`: the activity change, negative = inhibition (at 57.5 µM (top of the series)) is 4.35% (inactive). For the same molecule, the max response is, setting by setting: under setting [1], 5.89%; under setting [2], 9.11%.

With `NCC1O[C@@H](OC2C(N)C[C@H](N)[C@@H](O[C@H]3OC(CO)C(O)C(N)C3O)C2O)C(N)C(O)C1O` (some centres not stated), the activity change, negative = inhibition (at 57.5 µM (top of the series)) was 2.92% (inactive). For the same molecule, the max response turned out to be 11.9% under setting [1] and 7.99% under setting [2].

As to `COC(=O)CC1C(C)(C)C(OC(C)=O)C2CC3C4CC(=O)OC(c5ccoc5)[C@]4(C)CCC3[C@@]1(C)C2=O` (some centres not stated), the activity change, negative = inhibition (at 57.5 µM (top of the series)) is -20.8% (inactive). The max response under setting [1] amounted to 1.85% and the max response under setting [2] was -17.5%.

Turning to `CC1O[C@@H](O[C@H]2C(Oc3cc(O)c4c(=O)cc(-c5ccc(O)cc5)oc4c3)OC(CO)C(O)C2O)C(O)C(O)C1O` (some centres not stated), the activity change, negative = inhibition (at 57.5 µM (top of the series)) is 4.65% (inactive). In addition, the max response reads like this: under setting [1], 16.6%; under setting [2], 23.3%.

For `O=c1cc(-c2ccc(O)cc2)oc2ccc(O)cc12`, the activity change, negative = inhibition (at 57.5 µM (top of the series)) is 6.92% (inactive). For the same molecule, the max response stood at 7.61% under setting [1] and 15.4% under setting [2].

For the molecule `C[C@@]12CCC(=O)C=C1C=CC1C2CC[C@]2(C)C1CC[C@@]21CCC(=O)O1` (some centres not stated), the activity change, negative = inhibition (at 57.5 µM (top of the series)) was 7.74% (inactive). Besides, the max response under setting [1] worked out at 3.63% and the max response under setting [2] came to 12.9%.

`Nc1nc2[nH]c(=O)[nH]c2c(=O)[nH]1`: the activity change, negative = inhibition (at 57.5 µM (top of the series)) was -0.21% (inactive). The max response by setting is: under setting [1], 10.7%; under setting [2], 11.7%.

Turning to `CC(=O)Oc1cc(-c2coc3cc(OC(C)=O)c(OC(C)=O)c(OC(C)=O)c3c2=O)cc(OC(C)=O)c1OC(C)=O`, the activity change, negative = inhibition (at 57.5 µM (top of the series)) is 13.7% (inactive). Also, the max response by setting is: under setting [1], 12.1%; under setting [2], 28.6%.

In the case of `COC(=O)C1C(O)CC[C@@H]2CN3CCc4c([nH]c5ccccc45)C3C[C@@H]12` (some centres not stated), the activity change, negative = inhibition (at 57.5 µM (top of the series)) was 4.48% (inactive). Besides, the max response runs as follows: under setting [1], 19.7%; under setting [2], 26.3%.
